Laboratory results from PubChem BioAssay AID651821 (The Scripps Research Institute Molecular Screening Center, 2012).
About 4,700 (1.3%) of roughly 370,000 compounds were called active.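 How the source made its calls: active means inhibition above the plate cutoff, the mean of all test compounds on that plate plus 3 SD (cut at about 35% in these data); inactive means the rest.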 What follows is part of a selection rich in actives, with near analogues and random picks from the rest.

test: binders of r(CAG) RNA repeats, primary screen, biochemical, fluorescence (AID 651821); conditions: r(CAG) RNA repeat, TO-PRO-1 dye displacement fluorescence; at 3 µM; hits give high values;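 further: 0% = DMSO alone and 100% = 100 µM mitoxantrone as full dye displacement; higher means more dye released from RNA so lower well fluorescence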

SMILES | inhibition
COC(=O)N1Cc2ccnnc2CC1c1ccccc1Br (stereo not drawn) | 3.21% (inactive)
CC(=O)OC1CCC2(C)C(=CCC3C4CC(=O)N(O)C(=O)C4(C)CCC32)C1 (stereo not drawn) | 5.82% (inactive)
COC(=O)c1ccc(C(NC(=O)OCc2ccccc2)/C(F)=C/[C@@H](C)C(=O)O)cc1 (stereo partly drawn) | 7.38% (inactive)
Nc1nc2c(ncn2[C@@H]2O[C@H](C(=O)N[C@H](Cc3ccccc3)C(=O)NCC3CCCCC3)[C@@H](O)[C@H]2O)c(=O)[nH]1 | 6.66% (inactive)
O=C(O)c1c(NC(=O)N2CCCC2)sc2c1CCCC2 | 3.93% (inactive)
CC(=O)c1ccc(NC(=O)c2cc(-c3cccs3)on2)cc1 | -1.84% (inactive)
CCCNC(=O)C1CC(=O)N(c2ccc(OCc3ccccc3)cc2)C1 (stereo not drawn) | 1.21% (inactive)
COc1ccc(S(=O)(=O)NCC(c2ccc(C)cc2)N2CCN(C)CC2)cc1OC (stereo not drawn) | -10.5% (inactive)
CCOC(=O)c1ccc(N/C(=N/S(=O)(=O)c2ccccc2)c2ccccc2)cc1 | 0.82% (inactive)
C/C(CC(=O)Nc1cccc(C(F)(F)F)c1)=N\NC(=O)C(=O)NCC(C)C | -2.81% (inactive)
Cc1nnc(SC(C(=O)Nc2cc(Cl)cc(Cl)c2)c2ccccc2)[nH]c1=O (stereo not drawn) | 80.2% (active)
CCOC(=O)[C@@]12CCC3=C1N(CCC3)C(=O)[C@H](CC(=O)N1CCN(C(=O)c3ccco3)CC1)C2 | 4.55% (inactive)
COC(=O)Cc1cc(=O)n(-c2nc3ccccc3s2)[nH]1 | 60.6% (active)
Cc1c(NC(=O)Nc2cccc([N+](=O)[O-])c2)c(=O)n(-c2ccccc2)n1C | -1.07% (inactive)
CCN1CCN(C(=O)N[C@@H](C(=O)N[C@@H]2C(=O)N3C(C(=O)O)=C(CSc4nnnn4C)CS[C@H]23)c2ccc(O)cc2)C(=O)C1=O | 8.44% (inactive)
Cc1ccc(CSc2nc3[nH]ncc3c(=O)[nH]2)cc1 | -3.55% (inactive)
COc1cc(C(=S)NC2CCCCC2)ccc1O | 4.7% (inactive)
Cc1nc(NC(=O)C(C)(C)C)sc1[N+](=O)[O-] | 2.08% (inactive)
Cc1c(NC(=O)c2cc(-c3ccc(Cl)s3)nc3ccccc23)c(=O)n(-c2ccccc2)n1C | 7.65% (inactive)
COc1ccccc1C(=O)CSc1nnc(-c2ccccn2)n1-c1ccccc1 | 5.14% (inactive)
CC(=O)N1C[C@@H](CO)[C@@H](N(C)C(=O)C(C)(C)C)C[C@H]1c1ccccc1Br | -1.82% (inactive)

SMILES | inhibition
COc1ccc(Cl)cc1C=CC=Nc1ccc(S(N)(=O)=O)cc1 | 14.6% (inactive)
COCCNC(=O)Nc1ccc2nc(-c3ccco3)c(-c3ccco3)nc2c1 | 69.7% (active)
Cc1[nH]c2ccc(S(N)(=O)=O)cc2c1C | 2.18% (inactive)
COc1ccc(-n2c(COc3ccccc3)nnc2SCC(=O)Nc2ccc3c(c2)OCO3)cc1 | 3.35% (inactive)
COCCNC(=S)N(C)[C@H]1C[C@H]2c3[nH]c4ccccc4c3CCN2C[C@H]1[C@H](C)O | 0.81% (inactive)
O=S1(=O)c2c(cccc2N2CCCC2)O[C@H](COCc2ccccc2)CN1C1CC1 | 1.71% (inactive)
Cc1cc(=O)[nH]c(SCC(=O)Nc2ccc(F)cc2F)n1 | 7.71% (inactive)
Cc1cc(C(=O)NNC(=O)c2cccc(S(=O)(=O)N3CCOCC3)c2)c2ccccc2n1 | 0.6% (inactive)
O=C(NC1CCCCC1)C(c1cc2ccccc2o1)n1c(=O)c(-c2ccco2)nc2ccccc21 (stereo not drawn) | 24.4% (inactive)
CCCOc1ccc(Oc2c(Cl)cnn(Cc3cccc4ccccc34)c2=O)cc1 | 6.74% (inactive)
CCOC(=O)c1c(NC(=O)C2CC=CCC2C(=O)O)sc(C)c1CC (stereo not drawn) | 34.6% (active)
O=C(CN(c1cc(C(F)(F)F)ccc1Cl)S(=O)(=O)c1ccccc1)NCc1cccnc1 | -7.03% (inactive)
COc1ccc(OCCCC(=O)Nc2nnc(C3CCCO3)s2)cc1 (stereo not drawn) | -2.42% (inactive)
COc1cccc(NC(=O)c2ccccc2N(Cc2ccccc2)S(C)(=O)=O)c1 | 4.73% (inactive)
CCOc1ccc2ccccc2c1/C=N/NC(=O)c1c(C)cc(C)[nH]c1=O | 0.65% (inactive)
O=C(c1cc(-c2ccco2)nc2ccccc12)N(Cc1nnc(-c2ccc(Cl)cc2)o1)C1CC1 | 8.3% (inactive)
Cc1sc(NC(=O)c2ccc3ncsc3c2)c(C(N)=O)c1C | 35.7% (active)
COc1ccc(CSc2nnc(-c3cccc(C)c3)n2C)cc1 | -0.02% (inactive)
CCOCCCNC(=O)C(NC(=O)Cc1c[nH]c2ccccc12)c1ccc(OC)cc1 (stereo not drawn) | -4.93% (inactive)
Cc1ccccc1S(=O)(=O)NC(=O)C1(C)CCN1C(=O)C1(c2ccc(Cl)cc2)CC1 (stereo not drawn) | 33.6% (inactive)
COc1ccc(CNC(=O)COC(=O)C2=Cc3ccccc3OC2)cc1 | 78.9% (active)

SMILES | inhibition
CCOC(=O)C1=C(C)NC2=C(C(=O)CC(C)(C)C2)C1c1ccc2c(c1)OCO2 (stereo not drawn) | 1.3% (inactive)
Cc1ccc(NC(=O)CSc2nc(CSc3ccc(C)cc3)cc(=O)[nH]2)cc1 | 45.1% (active)
COC(=O)c1cc(S(=O)(=O)N2CCN(c3ccccc3C)CC2)cn1C | 1.46% (inactive)
CCn1cc(C(=O)NCC2COc3ccccc3O2)c2cc(OC)c(OC)cc2c1=O (stereo not drawn) | 53.3% (active)
CCOC(=O)C1Sc2[nH]c(=O)sc2C(c2ccc(Cl)cc2)C1C(=O)OCC (stereo not drawn) | 24.3% (inactive)
CCc1nnc(NC(=O)CCN(c2ccc(C)cc2)S(=O)(=O)c2ccccc2)s1 | 1.09% (inactive)
O=c1ccc2c(-c3ccccc3S(=O)(=O)O)c3ccc(O)c(O)c3oc-2c1O | 66.8% (active)
COc1ccc(NC(=O)CSc2nc(NS(=O)(=O)c3ccc(C)cc3)cc(=O)[nH]2)cc1 | 13.4% (inactive)
Cc1ccc(S(=O)(=O)NC(=O)COc2ccccc2C)cc1 | 1.07% (inactive)
CCC(Oc1ccccc1C)C(=O)Nc1ccc(S(=O)(=O)Nc2cc(C)on2)cc1 (stereo not drawn) | 20.8% (inactive)
CCOC(=O)C1(Cc2ccccc2)CCN(Cc2cn(C(C)=O)c3ccccc23)CC1 | -1.49% (inactive)
COc1ccc(Cn2cc(CN3[C@@H](CC(C)C)COc4cc(Br)ccc4S3(=O)=O)nn2)cc1 | 2.72% (inactive)
O=C(NC(=S)N1CCc2ccccc21)c1ccco1 | 0.88% (inactive)
CCOc1cc(/C=C2/N=C(c3ccc(C(C)(C)C)cc3)OC2=O)cc(Cl)c1OS(C)(=O)=O | 67% (active)
COc1ccc(CN2C(=O)N3Cc4cc(OC)ccc4C3CS2(=O)=O)cc1 (stereo not drawn) | 1.88% (inactive)
Cc1ccc(C(=O)O)cc1-c1ccc(/C=C2\SC(=O)N(CC(=O)Nc3ccc4c(c3)OCO4)C2=O)o1 | 56% (active)
C=CCN1C(=O)[C@@H](CC(=O)NCCCOCCCC)[C@]2(C(=O)OCC)CCCCC/C=C/12 | 0.69% (inactive)
CN(C)C(=O)N1CCN(C(=O)[C@@H](Cc2ccccc2)NC(=O)[C@H]2O[C@@H](n3ccc(N)nc3=O)[C@H](O)[C@@H]2O)CC1 | 2.21% (inactive)
COCC(=O)Nc1cc(C(=O)OC)cc(C(=O)OC)c1 | -0.01% (inactive)
O=C(COC(=O)c1ccc(NS(=O)(=O)c2cccs2)cc1O)Nc1ccc(F)cc1 | 43.1% (active)
Cc1ccc(-c2nc3ccc(Br)cn3c2Cc2ccccc2C(F)(F)F)cc1 | 30.3% (inactive)

SMILES | inhibition
CCCCCC(O)c1cccc(OCc2ccc3ccccc3n2)c1 (stereo not drawn) | 1.42% (inactive)
COc1ccc(C(C)(NC(C)=O)c2nc(-c3ccc(S(C)(=O)=O)cc3)cs2)cc1 (stereo not drawn) | -0.32% (inactive)
CCCCNc1cccc2c1S(=O)(=O)N[C@@H](C)CO2 | 0.84% (inactive)
O=C(O)CC/C(=C\c1cc2c(cc1Br)OCO2)c1nc2ccccc2s1 | 38.8% (active)
Cc1ccnc(NS(=O)(=O)c2ccc(NC(=O)c3oc4ccc(F)cc4c3C)cc2)n1 | 33.3% (inactive)
CC(C)=CCCC1(C)C=Cc2c(ccc3c2[nH]c2cc(O)c(C)cc23)O1 (stereo not drawn) | 50.7% (active)
COc1ccc(/C=C2\CC3(OC(C)=O)CCCN2C3)cc1 (stereo not drawn) | -0.3% (inactive)
Cc1ccsc1-c1cc(C(=O)O)c2c(ccc3ccccc32)n1 | 9.82% (inactive)
COc1cc(/C=C/C(=O)O)cc(S(=O)(=O)Nc2ccccc2SC)c1OC | 8.56% (inactive)
COc1cccc(CNC(=O)CNS(=O)(=O)c2ccc3nc(C)sc3c2)c1OC | 0.91% (inactive)
Cc1ccc(SC(C)C(=O)NCc2ccc(F)cc2)cc1 (stereo not drawn) | -0.76% (inactive)
CC(=O)c1c(C)[nH]c(C(=O)OCC(=O)Nc2sc3c(c2C#N)CCCC3)c1C | 19.6% (inactive)
C=CCSc1nsc(NC(=O)Nc2cccc(C(C)=O)c2)n1 | 60.2% (active)
O=C(OC12CCCN(C1)/C(=C/c1ccccc1)C2)c1ccco1 (stereo not drawn) | 3.14% (inactive)
COc1cc(C)c(C)cc1S(=O)(=O)N1CCCc2ccccc21 | -3.84% (inactive)
CSc1ccc(/C=N/N2CCN(Cc3ccccc3Cl)CC2)cc1 | -3.03% (inactive)
CCc1nnc(NS(=O)(=O)c2ccc(N=Cc3c(C)[nH]n(-c4ccc(C)cc4)c3=O)cc2)s1 | 56.7% (active)
CN(C(=O)CSc1nnc(Nc2ccccc2)s1)C1CCS(=O)(=O)C1 (stereo not drawn) | 0.39% (inactive)
COc1ccc(/C=C/C(=O)c2ccc(NS(=O)(=O)c3ccc(C)cc3)cc2)cc1O | 43% (active)
Cc1ccc(S(=O)(=O)N2CC3C(=O)C[C@@H](c4ccccc4Cl)N(S(=O)(=O)c4ccc(C)cc4)C3CC2c2ccccc2)cc1 (stereo partly drawn) | 8.71% (inactive)
